A short description of test [1]: wild-type E. coli growth inhibition versus h38 humanized strain – h38 mutant RFP, wild-type GFP, cherry-pick, dose response (AID 977622). As to conditions: activity change: E. coli mixed culture, total growth OD600 at 50 uM, at 50 µM.
For test [2], the system named is E. coli h38 humanized mutant ribosome RFP fluorescence, mixed culture, 24 h. Described as above. To be noted: h38 mutant RFP at 50 uM; at 50 µM.

Hit rate of the full screen: of about 1,900 compounds, fewer than 10 were called active. Inconclusive results (about 39%) are left out.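 How the source made its calls: active means Green signal of the normal strain falls at least twice as much as red signal of the resistant mutant, with overall culture growth loss under a set limit; inconclusive means no clear call, values can overlap the other calls; inactive means the rest.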 The list is a sample of the results.

These results are taken from PubChem BioAssay AID977622 (Broad Institute, 2014).

As for `c1ccc(SCc2nc3ccccc3s2)nc1`, in test [1], the activity change is -3.53% and the result was inactive. In addition, the activity change in test [2] was 8.07%.
For `Cc1ccc(NS(=O)(=O)c2ccc3c(c2)CCC(=O)N3)cc1C` the same measures were -8.95%, “inactive” and -10.9%.
For `O=C(Nc1cccc(F)c1)N1C[C@@H]2[C@H](c3ccccc31)[C@H](CO)N2C(=O)Cc1ccccn1` the same measures were 4.66%, “inactive” and -3.32%.
With `COc1ccc(-c2cc(C(=O)Nc3ccc(C(N)=O)cc3)c3ccccc3n2)cc1OC`, in test [1], the activity change was 8% and the outcome was inactive. In test [2], the activity change is -4.25%.
In the case of `N#Cc1ccc(-c2ccc(C3[C@H]4CNC[C@@H]3N4S(=O)(=O)c3ccc(-c4ccccc4)cc3)cc2)cc1` (stereo partly drawn), the activity change is -54.5% in test [1] and 244% in test [2]. Further, in test [1], the result was inactive.
For the compound `Nc1ccc(C(=O)OCCCc2nc3cc4ccccc4cc3[nH]2)cc1`, in test [1], the activity change is 3.79% and the compound was called inactive. In addition, the activity change in test [2] was 0.364%.
`O=C(NCc1nc2ccccc2[nH]1)c1ccc(S(=O)(=O)N2CCCC2)cc1`: the activity change in test [1] is -24.9%; in test [2], 2.82%. For the same compound, the compound was classed as inactive in test [1].
As to `CC[n+]1c(C)cc2c(sc3ccccc32)c1C`, in test [1], the activity change was -0.26% and the outcome was inactive. For the same compound, the activity change in test [2] is -7%.
For the compound `COc1ccccc1NC(=O)CSc1ncc(CO)n1Cc1ccc(F)cc1`, in test [1], the activity change is -27.8% and the call was inactive. In addition, the activity change in test [2] was -17.1%.
`CSc1ccc(CN(C)C(=O)C(c2ccccc2)c2ccccc2)cc1`: in test [1], the activity change was -21.9% and the call was inactive. For the same compound, the activity change in test [2] was -20.3%.
On to `O=C(Nc1ccc(C(=O)Nc2ccccc2Cl)cc1)c1cccnc1`, for which, in test [1], the activity change is -26.4% and the compound was called inactive. Moreover, the activity change in test [2] was -26%.
In the case of `COC(=O)c1ccc(CCc2cc(O)c(Br)cc2O)cc1`, the activity change is -52.8% in test [1] and 27.3% in test [2]. Besides, the result in test [1] was inactive.
In the case of `O=C(Nc1ccc(C(=O)c2ccccc2)cc1)c1ccccc1`, in test [1], the activity change is -40.2% and the call was inactive. Besides, the activity change in test [2] is -22.1%.
With `OC[C@H]1[C@H](c2ccc(-c3ccc(F)cc3)cc2)[C@@H]2CN(Cc3ccncc3)CCCCN12`, the activity change in test [1] is -3.55%; in test [2], -17.5%. The compound was called inactive in test [1].
Consider `O=C(NCCCn1ccnc1)c1sc2cc([N+](=O)[O-])ccc2c1Cl`, for which, in test [1], the activity change is -6% and the compound was classed as inactive. The activity change in test [2] was -1.75%.
In the case of `CCC1(CC)NC(=O)N(CC(=O)N2N=C(c3ccc(Cl)cc3)CC2c2ccco2)C1=O` (stereo not drawn), the activity change was -19.3% in test [1] and -38.4% in test [2]. The compound was called inactive in test [1].
In the case of `O=C(COc1cccc2c1CCN(Cc1ccccc1F)C2=O)N1CCCCC1`, in test [1], the activity change was -32.1% and the call was inactive.
As for `O=C(Nc1cccc(S(=O)(=O)c2cccc(NC(=O)C3CC3)c2)c1)C1CC1`, the figures for the activity change in test [1] and in test [2] were -38.1% and 4.96%, respectively. Moreover, the outcome in test [1] was inactive.
`O=S(=O)(Cc1ccccc1)N1CCCCN2[C@@H](CO)[C@@H](c3ccc(-c4cccnc4)cc3)[C@@H]2C1`: the activity change in test [1] is -6.81%; in test [2], 16.2%. Further, the result in test [1] was inactive.
On to `Cc1noc(C)c1NC(=O)Nc1ccc2c(c1)C(=O)N([C@@H](C)CO)C[C@@H](C)[C@@H](CN(C)C(=O)Nc1ccc3c(c1)OCO3)OCCCC[C@@H](C)O2`, for which the activity change in test [1] was -2.53%; in test [2], 20.3%. Also, the compound was classed as inactive in test [1].
On to `Fc1ccc(-c2nc3c(Cl)cc(C(F)(F)F)cn3c2Cc2ccsc2)cc1`, for which, in test [1], the activity change is -5.9% and the outcome was inactive. In addition, in test [2], the activity change was 5.92%.
Regarding `COC(=O)CN1C(=S)N(c2ccc(F)cc2)C(=O)C1CC(=O)Nc1ccc(OC)cc1` (stereo not drawn), the values for the activity change in test [1] and in test [2] were -4.61% and 9.32%, respectively. Further, the compound was classed as inactive in test [1].
Turning to `CCOc1ccc(C(C)=O)cc1CN1C(=O)NC2(CCCCCCC2)C1=O`, in test [1], the activity change is -23.9% and the call was inactive. Further, the activity change in test [2] is -21%.
For the compound `O=C(c1ccc2c3c(cccc13)CC2)N1CCN(c2ncccn2)CC1`, in test [1], the activity change is -3.01% and the result was inactive. In addition, the activity change in test [2] is -11.5%.
As to `Cc1ccc(NC(=O)CN(C)S(=O)(=O)c2cccc3cccnc23)cc1F`, the activity change is -37.4% in test [1] and -40.8% in test [2]. In addition, the compound was called inactive in test [1].
As to `O=c1[nH]c2cc([N+](=O)[O-])ccc2c2ccccc12`, in test [1], the activity change is 4.42% and the compound was called inactive.
For `COC(=O)c1cc2c(c3c4cc(F)ccc4n(S(=O)(=O)c4cccc(C)c4)c13)C(=O)N(Cc1ccco1)C2`, in test [1], the activity change is -11.5% and the compound was called inactive. Further, in test [2], the activity change amounted to 17.4%.
Regarding `O=C(Cc1ccc(Cl)cc1)c1ccc(O)cc1`, in test [1], the activity change was -1.58% and the outcome was inactive.
In the case of `Cc1ccc(Cc2c(-c3ccc(C#N)cc3)nc3ccc(Br)cn23)cc1`, in test [1], the activity change stood at 2.82% and the compound was called inactive. Also, the activity change in test [2] is -11%.
For the compound `O=c1c2ccccc2cnn1Cc1n[nH]c(=S)n1C1CC2CCC1C2` (stereo not drawn), the activity change was -3.34% in test [1] and -28.9% in test [2]. In addition, the call in test [1] was inactive.
In the case of `Cc1cccc(-c2ccc([C@H]3[C@H](CO)N4CCCCN(S(=O)(=O)c5ccccc5C)C[C@@H]34)cc2)c1`, the values for the activity change in test [1] and in test [2] were 4.65% and 11.4%, respectively. Moreover, in test [1], the call was inactive.
On to `Nc1ccc2nc(-c3ccc(Cl)cc3)[nH]c2c1`, for which the call in test [1] was inactive. In addition, the activity change in test [2] is -11.3%.
As to `CS(=O)(=O)N1CC2CCCN2c2ccc(C(F)(F)F)cc21` (stereo not drawn), the activity change is -10.4% in test [1] and 2.53% in test [2]. Moreover, the call in test [1] was inactive.
In the same order, the values of `Cc1ccc(C)c(N(CC(=O)NC2CCCC2)C(=O)c2oc(C(C)(C)C)cc2C)c1` are -14.2%, 21% and “inactive”.
With `COc1cc2ccccc2cc1C(=O)NC1CCCCC1`, in test [1], the activity change was -0.887% and the compound was called inactive.
`COCCCNC(=O)c1ccc(-c2nc3ccccc3nc2-c2ccccc2)cc1`: the activity change was -2.27% in test [1] and 8.8% in test [2]. In test [1], the outcome was inactive.
For `Cc1ccc(NC(=O)CCCSc2ccccc2)cc1S(=O)(=O)N1CCOCC1` the same measures were 7.64%, 4.8% and “inactive”.
For `NC(=O)c1cc(C(=O)c2ccc(Cl)cc2)c[nH]1`, the activity change in test [1] was -13.1%; in test [2], 0.863%. In addition, in test [1], the call was inactive.
`Cc1noc(C)c1NC(=O)Nc1ccc2c(c1)C(=O)N([C@@H](C)CO)C[C@H](C)[C@@H](CN(C)C(=O)Nc1ccc3c(c1)OCO3)OCCCC[C@H](C)O2`: the activity change in test [1] was -13.3%; in test [2], 7.1%. Further, the call in test [1] was inactive.
For `O=C(c1ccccc1)N(c1ccccc1)c1nccc2ccccc12`, in test [1], the activity change is -7.9% and the outcome was inactive. Besides, the activity change in test [2] was 31.1%.
As for `Cc1ccc(S(=O)(=O)Nc2ccccc2CNc2cccc(C)n2)cc1`, in test [1], the activity change was -17.7% and the compound was called inactive.
Consider `CCC(C(=O)Nc1ccsc1C(=O)OC)c1ccccc1` (stereo not drawn), for which, in test [1], the activity change is -5.91% and the outcome was inactive. Also, the activity change in test [2] came out at 40.7%.
As to `CCOc1ccc(-c2nc(-c3cccs3)c(CC(=O)O)s2)cc1OC`, the activity change is -21.4% in test [1] and -8.71% in test [2]. Also, the compound was called inactive in test [1].
In the case of `COc1ccc(NS(=O)(=O)c2ccc(Cl)c(NC(=O)c3ccccc3F)c2)cc1`, in test [1], the activity change is -40% and the compound was called inactive. Moreover, in test [2], the activity change is -6.96%.
In the case of `Cc1noc(C)c1NC(=O)Nc1ccc2c(c1)C(=O)N([C@@H](C)CO)C[C@@H](C)[C@H](CN(C)C(=O)Nc1ccc3c(c1)OCO3)OCCCC[C@H](C)O2`, the activity change was -12.5% in test [1] and -3.87% in test [2]. For the same compound, the compound was called inactive in test [1].
Consider `COc1cc(-c2ccc(N3C(c4ccsc4)=Cc4ccc(F)cc4C3c3c[nH]c4ccc(C#N)cc34)cc2)cc(OC)c1OC` (stereo not drawn), for which, in test [1], the activity change was determined as 7.16% and the call was inactive. Also, the activity change in test [2] was 8.77%.
In the same order, the values of `c1ccc2c(c1)CSc1ccccc1N2` are -5.5%, “inactive” and -11.4%.
On to `CC(C)=C(c1ccc(Cl)cc1)c1c(N)ncnc1N`, for which, in test [1], the activity change is -10.9% and the call was inactive. Besides, the activity change in test [2] is -21.6%.
